This passage reports sensor-assay potency score (higher = more potent) results from the OligoGym collection.
Also: reference of the scale not given here.

For one assay, the target named is TC2N. As to the kind of experiment: pooled miR-30 sensor sort-seq; sequence = guide strand. The conditions noted are these: shRNA.
Sequence TTTCTTCTTACAGAGCTTCGAC yielded a sensor-assay potency score (higher = more potent) of -0.277.

For TTAAATCACAAACCGATCCATA, the sensor-assay potency score (higher = more potent) was -0.989.

Regarding TAGCATTTTGACTATTTGGGAC, the sensor-assay potency score (higher = more potent) was -0.206.

TGAACTGGAAAGTTCTACCTTT showed a sensor-assay potency score (higher = more potent) of 0.507.

Regarding TAAAACTGTGATCCAGATCTGT, the sensor-assay potency score (higher = more potent) is -0.0159.

The sequence TTACTGTCTCTTTCCACTGGTT registered a sensor-assay potency score (higher = more potent) of -0.545.

Consider TTTAATAGCAAATACAAACGTT, for which the sensor-assay potency score (higher = more potent) is -0.37.

The sequence TTACTGTCTGTGTCTCTTGTTG yielded a sensor-assay potency score (higher = more potent) of -0.31.

For the sequence TTAATAGCAAATACAAACGTTT, the sensor-assay potency score (higher = more potent) is -0.542.

For the sequence TTGAAGAAGAACTACTGGGTAC, the sensor-assay potency score (higher = more potent) is -0.298.

On to TTATAAATCAACTCTCCCGAGC, for which the sensor-assay potency score (higher = more potent) is -0.579.

Another assay deals with TCEA3. Described as above. The following applies: shRNA.
Sequence TTGGTAGATATGATCTTCGATT registered a sensor-assay potency score (higher = more potent) of -0.766.

As to TCTTGTCACAGTTGACTCCATA, the sensor-assay potency score (higher = more potent) is -0.75.

ATAGGTGCAGTTCTTCTTCTTG showed a sensor-assay potency score (higher = more potent) of -0.625.

TACTTCATGTCCGTGCTCTTGA: the sensor-assay potency score (higher = more potent) was found to be 0.446.

Regarding TTCTTCTTGCATTTGCTGCACT, the sensor-assay potency score (higher = more potent) was -0.468.

Consider TTAACAGCAACTCCAATCCTGG, for which the sensor-assay potency score (higher = more potent) was -0.797.

With TTGAGGTTGCTTATGCGGCTGC, the sensor-assay potency score (higher = more potent) was -0.208.

Sequence TCTGATGCCATCTTGTCACAGT gave a sensor-assay potency score (higher = more potent) of -0.177.

Consider ATTAACAGCAACTCCAATCCTG, for which the sensor-assay potency score (higher = more potent) is 0.388.

TTCTTCTTCTTGCATTTGCTGC came in with a sensor-assay potency score (higher = more potent) of -0.856.

In the case of TTCCGGTACTTCATGTCCGTGC, the sensor-assay potency score (higher = more potent) was 0.146.

For the sequence TCGATTTCTGATGCCATCTTGT, the sensor-assay potency score (higher = more potent) is -0.388.

A further assay has as its target TCEAL1. Described as above. The conditions noted are these: shRNA.
TTCGGGAGAGTGCTCCACCGGA had a sensor-assay potency score (higher = more potent) of -1.49.

For the sequence ATTATCATCAGTTTGTTTCTTA, the sensor-assay potency score (higher = more potent) stood at 0.834.

Take TGTATCATCTCCTCATTGCTTA: the sensor-assay potency score (higher = more potent) came out at 0.297.

TCATCTCTTCTAGCTCATCTGC showed a sensor-assay potency score (higher = more potent) of -1.12.

Sequence TTATGTTTTCCTACTCCACAAG yielded a sensor-assay potency score (higher = more potent) of -1.15.

In the case of TTACTCTTTTCATCTCTTCTAG, the sensor-assay potency score (higher = more potent) is -0.0336.

For the sequence ATCAGTTTGTTTCTTACTCTTT, the sensor-assay potency score (higher = more potent) was -0.801.

In turn, TTTTCATCTCTTCTAGCTCATC displayed a sensor-assay potency score (higher = more potent) of -1.39.

Take AAAGCTTCCTTCTTCAAGCTTA: the sensor-assay potency score (higher = more potent) turned out to be 0.373.

Take TAAATTGCGGGCGAGAACGAGC: the sensor-assay potency score (higher = more potent) is -1.13.

As to TTCTAGCTCATCTGCTGCCTGT, the sensor-assay potency score (higher = more potent) is -0.542.

In turn, TTTGTTTCTTACTCTTTTCATC registered a sensor-assay potency score (higher = more potent) of -1.09.

The next assay deals with TCEANC2. The description is as above. The conditions noted are these: shRNA.
In turn, TTGATTTTAACACTTCCCTGGA gave a sensor-assay potency score (higher = more potent) of 0.232.

Sequence TTTCTGAGCATTTTTCCTCAAC returned a sensor-assay potency score (higher = more potent) of -1.1.

Regarding TATAGTAGTAACTTCATCTGAC, the sensor-assay potency score (higher = more potent) was 0.875.

TACAACCACAACTCTCTTCAGA yielded a sensor-assay potency score (higher = more potent) of -0.694.

In the case of TTCTACAACCACAACTCTCTTC, the sensor-assay potency score (higher = more potent) is -0.1.
